The list is not random: actives were taken first. Their share in the collection is about 7%.
ATXN2 expr inh = reduces ATXN2 reporter expression in HEK-293 cells; HEK-293 ATXN2-luciferase reporter, luminescence, 24 h; Potency, µM (doses to about 57 µM), without a hit: at the highest dose activity change, negative = inhibition, most hits filed as inhibitors; 360,000 tested, 0.72% active; also: potency is read from the fitted curve at half-maximal effect; % is scaled to controls: 0 for no effect and ±100 for the full control effect; nearly all actives have a fitted effect of over 55% in size
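qHTS (up to 57 uM final) was run with 24 h compound exposure of reporter cells at 37 °C. Each well was multiplexed: SteadyGlo luminescence measured ATXN2-luciferase expression after a fluorogenic Gly-Phe-AFC viability readout (25 uM final).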
DRD3 agonist = activates the human D3 dopamine receptor | D3R DiscoveRx beta-arrestin cells, luminescence, 90 min | max activation, % | 410,000 tested, 0.58% active | AID 652048; in the data active = max activation above about 30%; also: 0% is about no effect
Target sequence (P35462 whole entry, looked up): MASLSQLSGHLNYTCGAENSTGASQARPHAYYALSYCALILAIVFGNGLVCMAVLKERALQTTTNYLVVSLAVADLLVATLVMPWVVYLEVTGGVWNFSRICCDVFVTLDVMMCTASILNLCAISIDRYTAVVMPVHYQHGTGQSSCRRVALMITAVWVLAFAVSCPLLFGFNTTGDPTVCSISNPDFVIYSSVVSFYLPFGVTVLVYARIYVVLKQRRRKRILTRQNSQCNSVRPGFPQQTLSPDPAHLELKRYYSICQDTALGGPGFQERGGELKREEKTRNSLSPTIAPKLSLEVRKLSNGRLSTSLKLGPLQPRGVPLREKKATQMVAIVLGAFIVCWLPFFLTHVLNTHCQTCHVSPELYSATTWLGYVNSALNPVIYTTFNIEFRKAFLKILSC
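Agonist mode: compounds and dopamine controls were applied to plated cells for 90 min at 37 degrees C after an overnight attachment at 1500 cells/well. Luminescent read-out followed 30 - 60 minutes at room temperature with DiscoveRx detection reagent.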
S2 tox = cell viability loss in ATXN counter-screen; S2 cells (HEK-293 line with an ATXN2-luciferase reporter) viability, CellTiter-Fluor protease fluorescence, 24 h; Potency, µM (top dose mostly 56.7 µM), actives largely listed as cytotoxic; 400,000 tested, 0.49% active; also: potency is read from the fitted curve at half-maximal effect; nearly all actives have a fitted effect of over 40% in size
IL-1B inflam inh = blocks inflammasome-driven IL-1 beta release; THP-1 LPS/ATP IL-1B secretion, AlphaLISA, 16 h; stronger effect = lower value; activity change, % at 57.5 µM; 360,000 tested, 4.7% active; AID 743279; in the data active = activity change below about -50%; inconclusive = mostly about -30% to -49%; also: % is scaled to controls: 0 for no effect and ±100 for the full control effect
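Secreted IL-1B measured by AlphaLISA bead assay after 16 h compound exposure of THP-1 cells; compounds (final up to 57.5 uM) added 1 h before LPS (250 ng/mL) and ATP (1.25 mM) stimulation; lower signal means less secretion.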
D3 antag = blocks the human D3 dopamine receptor; 360,000 tested, 2.5% active; max response, negative = inhibition, %; P35462; D3R cells, DiscoveRx beta-arrestin luminescence, antagonist mode; stronger effect = lower value; in the data active = max response below about -50%; inconclusive = no clear call, values can overlap the other calls; also: % is scaled to controls: 0 for no effect and ±100 for the full control effect
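Cells expressing the human receptor were seeded at 1500 cells/well, incubated overnight at 37 degrees C in 5% CO2, then exposed to library compounds with dopamine controls for 90 minutes at 37 degrees C before luminescent detection.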
Integrin act MD = activates integrin-mediated alleviation for muscular dystrophy; 350,000 tested, 0.064% active; AID 624291; alpha7betagal myoblasts, beta-gal FDG fluorescence, 48 h; Potency, µM (highest dose often 38.3 µM), without a hit: top-dose activation, usual class: activators;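 also: potency is read from the fitted curve at half-maximal effect; 100% = response of the positive control SU9516; nearly all actives have a fitted effect of over 60% in size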
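Alpha7betagal+/- myoblasts (passage 13) were plated 16-24 hr, then exposed to compounds (1:260 dilution of DMSO stock) for 48 hours at 37C. After MPER lysis, β-galactosidase reporter activity was read as FDG fluorescence (ex 480/em 540) after 30 minutes.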
Active calls of the source: *; i = inactive; ? = inconclusive; . = no result given. Unless noted, calls follow the shape of the dose curve; as a rule, active = well fitted curve in the direction sought with a large enough effect; inconclusive = small, poorly fitted or top-dose-only effect, or another doubt; inactive = no such curve, though single readings can be large; an effect the other way counts as inactive or inconclusive.

SMILES	ATXN2 expr inh	DRD3 agonist	S2 tox	IL-1B inflam inh	D3 antag	Integrin act MD
CSc1c(-c2ccccc2)nc2ccc(Cl)cc2c1C(=O)O	0.2%	0.9	i	23.2	?	19.1%
Cc1ccc(S(=O)(=O)C[C@@H]2OC3CCCCC3N2S(=O)(=O)c2ccc(C)cc2)cc1 (stereo partly drawn)	.	2.7	.	-6.6	-16.3	.
CCN(CC)CCN1CCN(c2cncc(-c3cccc(N)c3)n2)CC1	1.2%	-3.4	?	19.8	-11.8	.
Cc1ccc(NC(=Nc2ccc(Br)cc2)N2CCOCC2)cc1C	?	-7.7	i	-66.3*	-7.5	-61.8%
CCOc1ccc(-c2csc(Cn3c(CN4CCN(C)CC4)nc4ccccc4c3=O)n2)cc1	?	21.6	?	-75.2*	36.0	-38.3%
Cc1nn2c(N3CCN(CCO)CC3)c3c(nc2c1-c1ccccc1)CCCC3	-26.6%	-20.2	?	.	-20.1	-59.0%
CCCc1ccc(C(=O)N2CCN(c3ccccc3OCC)CC2)cc1	-7.0%	14.7	i	16.6	29.6	-11.3%
Cc1ccc(S(=O)(=O)/C=C/c2ccccc2)cc1	0.0%	-0.8	i	-75.5*	-10.2	-12.3%
COc1ccc(N(CC(C)C)S(=O)(=O)c2nnc(NC(=O)c3ccco3)s2)cc1	1.6%	-15.7	i	-2.2	-91.0*	-12.6%
O=C(C1=C[C@H](c2csc3ccccc23)C[C@H](OCCCCO)O1)N1CCN(Cc2ccc3c(c2)OCO3)CC1	?	-34.5	?	-54.2*	?	12.0%
Cc1ccc(C(=O)Nc2ccc3cn[nH]c3c2)cc1S(=O)(=O)N1CCOCC1	.	10.6	i	5.5	38.2	5.0%
O=C(Nc1ccccc1)Nc1ccc(Cl)c(S(=O)(=O)N2CCOCC2)c1	-20.2%	-10.8	?	?	-50.9*	?
CCCCC(=O)N1CCN(c2nc3ccc(Br)cc3s2)CC1	?	4.5	i	-88.4*	8.7	12.4%
CCOC(=O)c1cnc2c(ccc3ccccc32)c1Nc1ccc(OCC)cc1	7.2%	-2.5	i	.	.	.
CN(C)/N=C/C=C1\CCC/C(=C\c2ccc(F)c(F)c2)C1=O	-9.4%	-1.7	?	-105.9*	-4.6	-64.9%
CCOC(=O)N1CCC(NCCNC(=O)c2cccc(F)c2)CC1	13.2%	-67.5	i	0.0	-112.3*	1.1%
N#Cc1ccc(COC(=O)c2cnc(Cl)c(Cl)c2)cc1	3.7%	-17.8	i	-87.9*	-21.3	-15.0%
COc1ccc([C@H]2CC(=O)C=C(c3ccc(F)cc3OCc3ccccc3)C2)cc1	-13.5%	28.6	i	-14.9	4.7	22.8%
CCc1ccccc1NC(=O)c1cc(S(=O)(=O)N2CCC(C)CC2)cn1C	-8.5%	62.0*	i	.	.	.
CC(=O)Nc1ccc(S(=O)(=O)N(C)CC(=O)OCC(=O)N(C)c2ccccc2)cc1	10.8%	4.7	i	0.3	8.3	-25.4%
CCC(C(=O)Nc1c(C)cccc1C)n1c(-c2ccc(-c3ccccc3)cc2)nc2ccccc21 (stereo not drawn)	.	71.0*	.	-11.9	-24.6	.
COc1cc(OC)cc(C(=O)NCC(=O)NCCN2C(=O)S/C(=C\c3ccccc3Cl)C2=O)c1	.	-0.4	?	-9.5	8.2	-39.5%
COc1ccc(Nc2ncc(C(=O)N3CCC(C(N)=O)CC3)c3ccccc23)cc1	-0.1%	-1.1	i	-3.8	-7.1	7.5%
CN(C)CCCN(C(=O)c1ccc(Cl)s1)c1nc2cc3c(cc2s1)OCO3	?	-9.1	28.2µM*	-98.2*	-11.2	?
CCOC(=O)c1cnc2ncnn2c1N	.	0.2	i	42.7	-1.8	-4.0%
SMILES	ATXN2 expr inh	DRD3 agonist	S2 tox	IL-1B inflam inh	D3 antag	Integrin act MD
COc1cccc2cc(C(=O)OCC(=O)NC3CCCC(C)C3C)c(=O)oc12 (stereo not drawn)	15.6%	81.6*	i	-5.8	-8.8	-11.6%
COc1ccccc1NC(=O)Nc1c(C)n(C)n(-c2ccccc2)c1=O	-6.1%	0.0	i	25.0	-16.1	18.7%
O=S(=O)(c1c(F)cccc1F)N1CCN(Cc2c(O)ccc3ccccc23)CC1	21.0%	1.5	i	0.0	2.9	-17.5%
CC(=O)Nc1ccc(NC(=O)Cn2cnc3c(cnn3C(C)(C)C)c2=O)cc1	0.7%	-6.1	i	-21.3	18.8	-20.1%
Cc1ccc(Sc2cc(NCCCO)c([N+](=O)[O-])c3nonc23)cc1	-11.3%	-0.9	i	-17.4	-9.8	-38.9%
CC(C)(Oc1ccc(Cl)cc1)C(=O)OCc1nc2ccsc2c(=O)[nH]1	8.1%	5.1	i	-0.5	0.3	27.2%
O=C(Cc1cccs1)Nc1nc(-c2ccc(F)cc2F)cs1	-7.0%	-27.7	i	-69.5*	35.5	20.9%
COc1ccc(CNC(=O)Nc2nc(C(N)CCc3ccccc3)cs2)cc1 (stereo not drawn)	?	5.4	?	-56.1*	15.6	.
Cc1cc(C)c(NC(=O)c2ncoc2-c2ccco2)c(C)c1	-20.1%	-21.4	i	.	.	.
Cn1c(N)c(C(=O)COC(=O)c2ccnc3ccccc23)c(=O)n(C)c1=O	11.4%	-3.4	i	3.3	22.1	2.7%
C#CCNC(=O)C1=C[C@@H](c2ccc(C(F)(F)F)cc2)C[C@@H](OCCCCO)O1	3.9%	-2.0	i	-11.7	-51.6*	8.3%
Cc1cc2c(c(-c3cnccn3)c1)OC(CNC(=O)c1ccccc1C(F)(F)F)C2 (stereo not drawn)	.	.	i	.	.	.
Cc1cc(/C=N/n2c(COc3ccccc3)nc3ccccc3c2=O)c(O)c([N+](=O)[O-])c1	?	-12.3	?	40.2	?	-3.0%
COc1ccc(-n2ncc3c(N4CCN(Cc5ccccc5)CC4)ncnc32)cc1	?	-1.3	?	-93.9*	13.4	0.0%
CCC1C/C(=C\c2cccnc2)C(=O)/C(=C/c2cccnc2)C1 (stereo not drawn)	14.1µM*	-0.8	.	?	?	-49.7%
C#CCN(C[C@H]1[C@H](OC(=O)NCC2CCCCC2)[C@H](OC(=O)NCC2CCCCC2)C[C@@H](C(=O)OC)[C@H]1C(=O)OC)S(=O)(=O)c1ccc(C)cc1	-8.6%	-7.3	?	-9.3	-17.1	3.8%
COC1C=CC=C(C)C(=O)NC2=CC(=O)C(N)=C(CC(C)CC(OC)C(O)C(C)C=C(C)C1OC(N)=O)C2=O (stereo not drawn)	0.238µM*	-7.8	?	-91.9*	-0.9	-49.6%
COc1ccccc1N(CC(N)=O)S(=O)(=O)c1ccc(C)cc1	0.2%	9.4	i	-24.4	-76.5*	21.8%
CCC(C(=O)NC1CCCC1)n1c(-c2ccnc3ccccc23)nc2ccccc21 (stereo not drawn)	.	10.4	.	-58.7*	-3.3	.
Nc1c(N(CCC2=CCCCC2)C(=O)Cc2ccc(F)cc2)c(=O)[nH]c(=O)n1Cc1ccccc1	3.2%	-5.8	?	6.9	6.6	5.5%
